# MsrA inhibitor: inhibits bovine methionine sulfoxide reductase A | purified bovine MsrA, absorbance read-out | inhibition, % at 15.5 µM | hit rate 0.75% among 360,000
# bovine MsrA act: activators of bovine methionine sulfoxide reductase A. purified bovine MsrA, absorbance read-out. activation, % at 10.6 µM. hit rate 0.3% among 360,000. AID 602163; in the data active = activation above about 7.5%
# PKA-R1A activ: PKA-R1A complex activation; activation, % at 11.4 µM; P00514+P68181; hit rate 0.083% among 340,000; AID 504707; PKA-R1A dissociation, Cy5-IP20 fluorescence polarization; scaled: DMSO 0%, 113 µM cGMP 100%;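 active = percent activation above the mean of all tested compounds plus 3 SD, cut at about 19% in these data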;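 also: higher means more PKAc released from R1A so a rise in polarization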
# PKA-R2B activ: activators of human PKA-R2B complex | P22694+P31323 | AID 504700 | activation, % at 11.4 µM | hit rate 0.079% among 340,000 | PKA-R2B holoenzyme dissociation, Cy5-IP20 fluorescence polarization; R2B truncated from residue 108, S112A mutant; 0% DMSO only, 100% 113 µM cGMP;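 active = activation above a cutoff set at the mean over all compounds plus 3 SD, cut at about 18% in these data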;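 also: higher means more holoenzyme dissociation and a rise in polarization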
# Target sequence (P31323 whole entry, looked up, other chains not shown, the tested form may be a part): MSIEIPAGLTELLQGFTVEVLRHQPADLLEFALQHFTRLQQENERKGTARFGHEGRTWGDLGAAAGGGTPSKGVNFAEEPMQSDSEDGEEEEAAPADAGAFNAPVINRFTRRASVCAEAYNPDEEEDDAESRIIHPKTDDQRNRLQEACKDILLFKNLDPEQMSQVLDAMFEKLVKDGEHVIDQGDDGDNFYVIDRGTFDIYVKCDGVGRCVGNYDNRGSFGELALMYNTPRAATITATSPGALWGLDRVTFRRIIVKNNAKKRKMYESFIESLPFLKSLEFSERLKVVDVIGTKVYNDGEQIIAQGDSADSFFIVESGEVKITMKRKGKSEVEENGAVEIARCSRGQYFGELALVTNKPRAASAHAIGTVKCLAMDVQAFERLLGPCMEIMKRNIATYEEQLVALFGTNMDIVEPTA
# MsrA conf: bovine MsrA inhibition, confirmed; hit rate 41% among 2,300; purified bovine MsrA, absorbance read-out; inhibition, % at 15.5 µM; shares compounds with MsrA inhibitor;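 also: coupled to thioredoxin reductase with NADPH and selenocystamine and DMSO as substrate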
# Numbers stand for hits; 0 = inactive; - = not tested or not shown. Most compounds without a hit are left out; they make up all but 1.1% or so of the library. Rule as the data show it, unless noted: active = inhibition above about 4.5%; inactive = the rest.
SMILES,MsrA inhibitor,bovine MsrA act,PKA-R1A activ,PKA-R2B activ,MsrA conf
Cc1cc(/C=C(\C#N)C(=O)Nc2ccccc2F)c(C)[nH]1,4.7,0,0,0,0
O=C(CCN1C(=O)S/C(=C\c2ccccc2)C1=O)N1CCOCC1,5.7,0,0,0,0
COc1ccc(CC(=O)N2CCN(c3ccc(C4=NNC(=O)CC4C)cc3)CC2)cc1 (stereo unspecified),4.8,0,0,0,0
CNS(=O)(=O)c1cccc(C(=O)OCC(=O)c2cc3ccccc3o2)c1,23.8,0,0,0,18.8
CCOC(=O)/C(C#N)=C1/C=CNC(=O)N1,4.7,0,0,0,0
O=C(CCN1C(=O)S/C(=C/c2ccccc2)C1=O)Nc1ccc(C(=O)O)c(O)c1,5.7,0,0,0,0
CC(=O)c1c(C)nc(C)nc1NC(=O)Cc1ccccc1,0,0,0,0,-
COc1cccc(/C=C2\Oc3cc(OCC(=O)N4CCC[C@H]4C(=O)O)ccc3C2=O)c1,5.7,0,0,0,5.9
Cc1ccc(NC(=O)Cn2cccc2C2=NC(c3ccccc3)CO2)cc1C (stereo unspecified),43,0,0,0,0
CCOC(=O)c1c(C)nc2c(c1-c1cc(OC)ccc1OC)C(=O)c1ccccc1-2,0,0,0,0,-
CN(N=Cc1ccc(N(C)C)cc1)C(=O)c1ccccc1N,5.3,-,-,-,0
COc1ccc(S(=O)(=O)Nc2cccc3ccc(O)cc23)cc1,0,0,0,0,-
O=C(O)/C(=C\c1ccc(-c2ccc(F)cc2)o1)c1ccccc1,4.7,0,0,0,0
CCN(CC)c1ccc(/C=N/N(c2ccccc2)c2ccccc2)c(O)c1,0,0,0,0,-
CC(C)(C)c1ccc(C#C[C@@H]2C=C[C@@H](O)[C@@H](COC(=O)NCc3ccccc3)O2)cc1,0,-,-,-,-
Cc1ccccc1-c1cc2c(nn1)-c1ccccc1C2=O,5.9,0,0,0,0
CC(=NCc1cccnc1)C1=C(O)c2ccccc2C1=O,4.9,0,0,0,0
O=C(CCCN1C(=O)S/C(=C\C=C\c2ccccc2)C1=O)Nc1ccc(O)cc1,0,0,0,0,-
CCN(CC)c1ccc(C(=O)c2ccccc2C(=O)O)c(O)c1,4.7,0,0,0,4.8
COc1ccc(S(=O)(=O)Nc2cc(SCC(=O)O)c(O)c3ccccc23)cc1,7.4,0,0,0,0
CCn1c(CNC(=O)c2ccccc2F)nnc1SCC(=O)Nc1nncs1,0,0,0,0,-
O=C(OCc1ccccc1)N1CCC2CC1c1cc(Cl)ccc12 (stereo unspecified),0,0,0,0,-
CN(C)c1ccc(/C=N/NC(=O)CCCO)cc1,5.9,0,-,-,0
CC1Cc2ccccc2N1C1=CC(=O)CCC1 (stereo unspecified),5.5,0,0,0,5.4
O=C1c2ccc3c4c(ccc(c24)C(=O)N1c1cccc(O)c1)C(=O)N(c1cccc(O)c1)C3=O,9.5,0,0,0,7.1
SMILES,MsrA inhibitor,bovine MsrA act,PKA-R1A activ,PKA-R2B activ,MsrA conf
COc1ccccc1/C=C/C1=NC(=C\C=C/c2ccccc2)/C(=O)O1,6.4,0,0,0,0
CCOC(=O)c1cnc(/N=C/N(C)C)s1,5.0,0,0,0,0
COc1cccc(C(CC2=CCCCC2)NC(=O)C(F)(F)F)c1 (stereo unspecified),0,-,-,-,-
CC1(C)C=C(c2ccc(C=O)s2)CC(C)(C)N1C=O,4.8,0,0,0,0
COc1cc(N2CCC(O)CC2)ccc1Nc1cc(Nc2ccccc2S(=O)(=O)C(C)C)c2cc[nH]c2n1,0,-,-,-,-
N#C/C(=C\c1ccc[nH]1)C(=O)Nc1ccccc1F,0,0,0,0,-
CC(=O)Nc1cc(-c2cccc(C(=O)N(C)C)c2)cn2c(-c3ccc(F)c(Cl)c3)cnc12,0,0,-,-,-
Cc1ccc(Cn2cc(CN3CC(N4CCSCC4)CS3(=O)=O)nn2)cc1 (stereo unspecified),0,0,-,-,-
CC1=C(C(=O)Nc2ccccc2F)C(c2cccs2)NC(=S)N1 (stereo unspecified),0,0,0,0,-
CCn1c(C)nc2cc(C(=O)N/N=C/c3ccc(N4CCOCC4)cc3)ccc21,5.5,0,0,0,6.0
COc1ccccc1-c1cc(C(F)(F)F)nc(N2CCOCC2)n1,12.5,0,0,0,13.4
CC1=C(C#N)c2nc(N)c(C#N)c(C)c2/C1=C\c1ccc(-c2ccccc2C(=O)O)o1,0,0,0,0,-
COCc1cc(N2CCNC[C@H]2C)ccc1N1CCN(Cc2ccccc2)[C@H](C)C1,0,-,-,-,-
O=C(CN1CCCCCC1)Nc1ccc([N+](=O)[O-])cc1Br,4.8,0,0,0,7.2
O=C(CN1C(=O)S/C(=C/C=C/c2ccccc2)C1=O)Nc1ccc(C(=O)O)cc1,5.3,0,0,0,5.8
CN1/C(=C/C=N/n2cnnc2)C(C)(C)c2ccccc21,4.8,0,0,0,0
COc1ccc(N=C2Sc3ccccc3[C@@H]3C[C@H]4[C@H](CON4C)CN23)c(OC)c1,0,-,-,-,-
CC12CN3CC(C)(CN(C1)C3c1ccc(Cl)cc1Cl)C2O (stereo unspecified),0,0,0,0,-
C/C(CCCO)=N/Nc1ccc([N+](=O)[O-])cc1[N+](=O)[O-],13.8,0,0,0,7.0
CN(C)N=Nc1nc[nH]c1C(N)=O,0,0,0,0,-
COc1ccc(-c2ccc3c(n2)CCCN3S(=O)(=O)c2ccc(C(F)(F)F)cc2)cc1,0,-,-,-,-
CN(C)c1ccc(/C=N/NC(=O)CNC(=O)c2ccncc2)cc1,5.1,0,0,0,5.1
CC(=O)Oc1cccc(C2C3=C(CC(C)(C)CC3=O)Nc3ccccc3N2C(C)=O)c1 (stereo unspecified),0,0,0,0,-
CCOc1cc(/C=N/NC(=O)c2ccc(NC(=O)C3CC3)cc2)ccc1O,5.3,0,0,0,0
CC1CC(C)CN(C(=O)c2cc3cc(Br)cc(Br)c3o2)C1 (stereo unspecified),5.4,0,0,0,0
SMILES,MsrA inhibitor,bovine MsrA act,PKA-R1A activ,PKA-R2B activ,MsrA conf
Cn1c(SCc2ccccc2)nc(C(F)(F)F)cc1=O,0,0,0,0,-
COc1cc(/C=C2/C(C)=C(C#N)c3nc(N)c(C#N)c(C)c32)ccc1OCC(=O)O,5.0,-,-,-,0
CCN(c1ccccc1)S(=O)(=O)c1nnc(NC(=O)c2ccco2)s1,5.9,0,0,0,5.3
CSc1ccc(/C=N/NC(=O)c2cccs2)cc1,0,0,-,-,-
COc1cccc(/C=C2/Sc3ccc(C(=O)NC4CC4)cc3NC2=O)c1,0,-,-,-,-
CN1/C(=C\C=C(C#N)C#N)C(C)(C)c2ccccc21,0,0,0,0,-
CCOC(=O)Nc1ccc2c(c1)N(C(=O)CN(CC)CC)c1ccccc1CC2,0,0,0,0,-
O=C(NNC(=O)C1CC1)c1cc2cc3ccccc3nc2s1,4.9,0,0,0,0
COc1ccc(S(=O)(=O)Nc2cc(Sc3ncn[nH]3)c(O)c3ccccc23)cc1,64,-,-,-,0
Cc1nn(Cc2ccc([N+](=O)[O-])cc2)c(=O)n1-c1cccc(Cl)c1,0,0,0,0,-
